Pf Dd2 inh = inhibitors of Plasmodium falciparum Dd2 growth | AID 1347417 | Potency, µM (highest dose often 28.9 µM), for inactives: top-dose activity, negative = inhibition, hits mostly inhibitors | P. falciparum Dd2 growth, SYBR Green, 72 h | 120,000 tested, 4.3% active; active = well fitted inhibition curve with a large enough effect;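 also: plate controls were DMSO vehicle for no effect and reference drug for full effect; nearly all actives have a fitted effect of over 65% in size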
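Infected erythrocytes (Dd2, 0.3% parasitemia, 2.5% hematocrit final) are added to compound in RPMI-1640/Albumax II medium, grown 72 h at 37C in low oxygen, then lysed with saponin/Triton-X containing SYBR Green and read by fluorescence.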
Numbers without * were called inactive; i = inactive; [ ] = another dose, or the depositor's remark. The entries come from a sample that favours hits as a whole. Potency is read from the fitted curve at half-maximal effect.

SMILES	Pf Dd2 inh
Fc1ccccc1-c1noc(NCc2ccccc2)n1	-4%
Cc1noc(-c2ccc(OC3CN(C(=O)NC4CCCCC4)C3)cc2)n1	50%[5.79 µM]
Cc1cc(=O)n(CC(=O)Nc2ccc(Br)cc2)c(N2CCC(C)CC2)n1	-24%
COc1ccc(-c2nc3ccccc3n3c(-c4cccc(C)c4)c4c(=O)n(C)c(=O)n(C)c4c23)cc1OC	11µM*
COc1ccccc1NC(=O)C1=C(C)Nc2nc(SCC(=O)c3ccc(C)cc3)nn2C1c1ccc(F)cc1 (configuration not stated)	22%
COc1ccc(-n2nc(C3CCCN(C(=O)Cc4ccccn4)C3)[nH]c2=O)cc1 (configuration not stated)	-19%
COc1cc(NS(=O)(=O)c2cc(Br)cc3c2N(C(=O)C2CC2)CC3)cc(OC)c1	-18%
CC(C)(C)OC(=O)N1CCC(c2c(C(=O)NCc3ccco3)cnn2-c2ccc(F)cc2)CC1	7.9µM*
COCCOCc1nc(C2CCCCN2C(=O)Nc2ccc(OC)c(F)c2)no1 (configuration not stated)	11%
O[C@H]1[C@H](NCC2CCCCC2)[C@H]2CO[C@H](O2)[C@@H]1N1CCC(Cc2ccccc2)CC1	1.4µM*
COC1C(=O)N(C2CCN(C(=O)Cc3cccnc3)CC2)C12CCOCC2 (configuration not stated)	12%
O=C(NC1CCCCC1)N[C@H]1CCN2C(=O)c3cc(-c4ccccc4)ccc3NC(=O)[C@H]12	8%[44.1 µM]
O=C(NCCc1ccccc1)[C@@H]1C[C@@H](c2ccc(F)cc2)N([S+](=O)([O-])c2cccnc2)C1	i
CCOCCOC1CCN(C(=O)Nc2cccc(C)c2)CC1	13%
CCCN(C)c1nccnc1OC1CCN(C(=O)c2ccc(F)cc2)C1 (configuration not stated)	10µM*
CCN1CCN(C(c2ccc(OC)cc2)c2c(O)cc(C)n(CCOC)c2=O)CC1 (configuration not stated)	i
Cc1ccc(N2CCN(C(=O)c3cnn(-c4ccc(F)cc4F)c3C3CCN(C(=O)OC(C)(C)C)CC3)CC2)c(C)c1	7.9µM*
Cc1nc(C)c(C(=O)N2CCCC(COc3ccccc3C(=O)N3CCOCC3)C2)s1 (configuration not stated)	11%
Cc1nc(NC(C)c2nc(-c3cccnc3)no2)c2cccnc2n1 (configuration not stated)	3.5µM*
Cc1c(CC(=O)NCC2CCCOC2)c2c(n1CC(C)C)CC(C)(C)CC2=O (configuration not stated)	-19%
CCN1C(=O)C2(CCN(C(C)=O)CC2)c2ccccc21	42%
Cc1ccc(Sc2c(C)nn(C(=O)c3ccc(Br)cc3)c2C)cc1	27%
COc1ccc(C(=O)N2CCOCCNC(=O)CC2)c(OC)n1	8%
CC(C)NC(=O)CCC[C@@H]1[C@H]2CCCN3CCC[C@@H](CN1Cc1ccccc1)[C@@H]23	i
COCC[C@]1(O)CCN(C(=O)c2ccc(C#N)nc2)C[C@H]1C	-2%
SMILES	Pf Dd2 inh
CCNC(=O)O[C@@H]1CC[C@]2(C)C(CC[C@@H](O)[C@H]2CC(=O)NCc2cc(F)cc(F)c2)[C@]1(C)CO (some centres not stated)	-10%
COCc1noc([C@@H]2CN(S(=O)(=O)c3ccc(C#N)cc3)C[C@H]2C(N)=O)n1	28%
COc1ccc(S(=O)(=O)N2CCN(C(=O)c3cc(-c4ccc(Br)cc4)n[nH]3)CC2)cc1OC	-18%
CCc1ccc(NC(=O)N2CC=C(c3c[nH]c4ccccc34)CC2)cc1	i
CC1CCN(c2ccc(-c3cccc(N)c3)nn2)CC1	-12%
Cc1ccccc1OCCSc1nc2ccc(NC(=O)c3cccs3)cc2s1	1.1µM*
CC(=O)N1CCc2c(sc3c2c(=O)n(-c2cc(Cl)ccc2C)c(=O)n3Cc2ccccc2F)C1	10µM*
COc1ccc(Cl)cc1NC(=O)CCC1CCCN(S(=O)(=O)C2CC2)C1 (configuration not stated)	-27%
CN1[C@@H](CCC(=O)Nc2ccccc2)CNC(=O)[C@@H]2[C@H]1CCN2C1CCCCC1	i
O=C(c1ccc(NCc2ccncc2)cc1)N1CCCC2(CCNCC2)CC1	-13%
O=C(NC1CCCCCC1)c1ccc(N2CC3CC(C2)[C@H]2CCCC(=O)N2C3)nc1 (some centres not stated)	-4%
CC(=O)N1CCCC(c2nn(C)c(=O)n2C(C)C)C1 (configuration not stated)	35%
CCOC(=O)c1ccc(NC(=O)c2csc3c2CCCC3)cc1	-22%
COc1ccc(C(=O)N2CC[C@](C)(O)C(C)(C)C2)cc1Cl	-8%
Cc1noc(C)c1C(=O)N1CCCn2ccnc2C1C(C)C (configuration not stated)	17%
COc1cccc(CN2C[C@@H]3C(=O)N(CCN4CCc5ccccc5C4)C(=O)[C@@H]3C2)c1OC	7.1µM*
CC(C)c1nc2c(c(-c3ccc(O)cc3)n1)CN(C(=O)C1CC1)CC2	i
CC1=C[C@@H](CNC(=O)c2cccnc2)[C@H](C(C)C)C[C@H]1CC(=O)NC1CCCC1	i
COc1cccc(-c2ccc(CN3CCN(c4cc(Cl)ncn4)C(=O)C3)cc2)c1	-23%
CCCNC(=O)C1N(C(C)C)C(=O)C12CCCC2 (configuration not stated)	7%
CCOC(=O)c1cccc(NC(=O)CCc2nc3cccnc3n2-c2ccccc2)c1	85%
Cc1ccccc1S(=O)(=O)N1CCC(CCC(=O)NC2CC2)CC1	-10%
CCCC(=O)Nc1ccc(NC(=O)C2CC(=O)N(CC(C)C)C2)cc1OC (configuration not stated)	-9%
O=c1c2nc(NCc3ccccc3)ccc2ncn1Cc1ccccc1	i
CCNC(=O)N[C@H]1CC[C@]2(C)CCC([C@H](C)C(=O)NC3CC3)[C@H](O)[C@H]2[C@@H]1C (some centres not stated)	5%[44.1 µM]
SMILES	Pf Dd2 inh
COc1ccc(C2C(C(=O)Nc3ccccc3)=C(C)Nc3nc(-c4ccccc4)nn32)c(OC)c1 (configuration not stated)	i
O=C(NCC(F)F)C1CCCN(c2nc3ncccc3o2)C1 (configuration not stated)	-14%[44.1 µM]
O=C(NC[C@H]1OC[C@@H](NCc2ccccc2F)[C@@H]1O)c1ccc(F)cc1	5%[44.1 µM]
COc1ccccc1N1CCN(c2ncc3c(n2)CCN(Cc2ccc(C)s2)C3)CC1	-8%
Cc1cc(Cl)ccc1OCCN1CCN(CC2(O)CCCNC2)CC1 (configuration not stated)	8.9µM*
COc1ccc(CNC(=O)COCc2cc(-c3ccc4c(c3)OCO4)on2)cc1	150%
Cc1ccc2[nH]c(CN3CCN(CC4CCN(C)CC4)CC3)cc(=O)c2c1	8%
O=C([C@@H]1C[C@H](Oc2cccnc2)CN1C(=O)c1ccc2ncccc2c1)N1CCCC1	0%
Cc1cccc(-c2noc([C@@H]3Cc4nc[nH]c4CN3C(=O)CC(C)(C)CC(=O)O)n2)c1	i
c1ccc(OCCNc2nc(-c3cccnc3)nc3c2CCNCC3)cc1	2.2µM*
Cc1noc([C@@H]2CN(C(=O)c3cc(C)oc3C)C[C@H]2CO)n1	-14%
CC(C)c1ccc(C2NC(=O)c3n[nH]c(-c4cccs4)c32)cc1 (configuration not stated)	i
CN1CCCC2(CCN(S(=O)(=O)c3ccc(F)c(F)c3F)C2)C1=O (configuration not stated)	-24%
CC(C)OCCCNC(=O)c1ccc(N2CC3CC(C2)[C@H]2CCCC(=O)N2C3)nc1 (some centres not stated)	0%
CCOC(=O)N1CCc2c(sc3c2c(=O)n(Cc2ccccc2)c(=O)n3Cc2ccc(C)cc2)C1	2.5µM*
Cc1cc(C)n(CCC(=O)N2CCCC(Cc3nc(C4CCOCC4)no3)C2)n1 (configuration not stated)	26%

Compound activity (PubChem)
